In PubChem BioAssay (NCI):
The panel holds about 83,000 compounds, 20% with a hit somewhere; the sample as a whole holds those more often.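 Interpretation: 100, growth as untreated; towards 0, rising growth inhibition; 0, no net growth; 0 to -100, cell death. Compounds scoring below 10 were considered active.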 Calls of active or inactive are those of the source.

Key:
Assay in all cases: NCI-60 one-dose screen, 48 h (100 = growth as untreated, 0 = no growth, -100 = all killed)
RPMI-8226 leukemia = conditions: 10 µM unless noted
OVCAR-8 ovarian = conditions: 10 µM unless noted
OVCAR-5 ovarian = conditions: 10 µM unless noted
OVCAR-4 ovarian = conditions: 10 µM unless noted
SK-OV-3 ovarian = conditions: 10 µM unless noted
IGROV1 ovarian = conditions: 10 µM unless noted
OVCAR-3 ovarian = conditions: 10 µM unless noted
HS 578T breast = conditions: 10 µM unless noted
NCI/ADR-RES ovarian = conditions: 10 µM unless noted
BT-549 breast = conditions: 10 µM unless noted
MDA-MB-435 melanoma = conditions: 10 µM unless noted
SW-620 colon = conditions: 10 µM unless noted
MCF7 breast = conditions: 10 µM
HCT-116 colon = conditions: 10 µM unless noted
HCC-2998 colon = conditions: 10 µM unless noted
KM12 colon = conditions: 10 µM unless noted
T-47D breast = conditions: 10 µM unless noted

Measured: growth

O=C(O)CCC(=O)c1ccc(C2CCCCCC2)cc1
inactive: RPMI-8226 leukemia 95.8% | OVCAR-8 ovarian 102% | OVCAR-5 ovarian 105% | OVCAR-4 ovarian 102% | SK-OV-3 ovarian 103% | IGROV1 ovarian 101% | OVCAR-3 ovarian 105% | HS 578T breast 102% | NCI/ADR-RES ovarian 102% | BT-549 breast 94.9% | MDA-MB-435 melanoma 105% | SW-620 colon 107% | MCF7 breast 96.6% | HCT-116 colon 98.5% | HCC-2998 colon 108% | KM12 colon 105%

Cc1cccc(NC(=O)c2sc3nc4c(cc3c2N)CCCC4)c1C
inactive: OVCAR-8 ovarian 23% | OVCAR-5 ovarian 44.1% | OVCAR-4 ovarian 65.3% | SK-OV-3 ovarian 32.5% | IGROV1 ovarian 40.7% | HS 578T breast 25.1% | BT-549 breast 37.5% | SW-620 colon 23.7% | MCF7 breast 17.1% | HCT-116 colon 14.8% | HCC-2998 colon 22.8%
active: RPMI-8226 leukemia 7.76% | OVCAR-3 ovarian -10.1% | NCI/ADR-RES ovarian -15.8% | MDA-MB-435 melanoma -40.6% | KM12 colon 8.85%

O=c1oc2ccc(I)cc2c(=O)n1-c1ccc(Br)cc1F
inactive: OVCAR-5 ovarian 20.7% | OVCAR-4 ovarian 17.1% | IGROV1 ovarian 16.3% | HCC-2998 colon 16.2%
active: RPMI-8226 leukemia -26.2% | OVCAR-8 ovarian 8.2% | SK-OV-3 ovarian -9.81% | OVCAR-3 ovarian 5.84% | HS 578T breast -4.87% | NCI/ADR-RES ovarian 7.59% | T-47D breast -7.37% | MDA-MB-435 melanoma -3.14% | SW-620 colon 8.98% | MCF7 breast 1.77% | HCT-116 colon 0.474% | KM12 colon -4.63%

O=C(Nc1ccc(I)cc1F)c1cc(F)ccc1O
active: RPMI-8226 leukemia -33.8% | OVCAR-8 ovarian 6.16% | SK-OV-3 ovarian -6.45% | OVCAR-3 ovarian 6.68% | HS 578T breast -3.33% | NCI/ADR-RES ovarian 4.19% | T-47D breast -12.4% | MDA-MB-435 melanoma -5.16% | SW-620 colon 7.82% | MCF7 breast 0.117% | HCT-116 colon -6.74% | HCC-2998 colon 8.95% | KM12 colon -11.4%
inactive: OVCAR-5 ovarian 23.6% | OVCAR-4 ovarian 12.4% | IGROV1 ovarian 12.7%

O=C(Nc1ccc(Cl)cc1F)c1cc(Br)ccc1O
active: RPMI-8226 leukemia -13.5% | OVCAR-8 ovarian 9.53% | SK-OV-3 ovarian -0.537% | OVCAR-3 ovarian 9.61% | HS 578T breast 1.54% | NCI/ADR-RES ovarian 7.03% | T-47D breast -14% | MCF7 breast 4% | HCT-116 colon 5.79% | KM12 colon 0.131%
inactive: OVCAR-5 ovarian 22% | OVCAR-4 ovarian 14.4% | IGROV1 ovarian 19.5% | SW-620 colon 11.4% | HCC-2998 colon 16.7%

Cn1cc([C@@H]2Nc3ccc4[nH]ncc4c3[C@H]3[C@H]4CCC(C4)[C@H]32)c(C(F)(F)F)n1
inactive: RPMI-8226 leukemia 46.6% | OVCAR-8 ovarian 62.5% | OVCAR-5 ovarian 79.4% | OVCAR-4 ovarian 77.4% | SK-OV-3 ovarian 77.4% | IGROV1 ovarian 56.7% | OVCAR-3 ovarian 34.7% | HS 578T breast 34% | NCI/ADR-RES ovarian 31.3% | BT-549 breast 54.6% | SW-620 colon 23.5% | MCF7 breast 25% | HCT-116 colon 27.6% | HCC-2998 colon 82.8% | KM12 colon 36.5%
active: MDA-MB-435 melanoma -1.69%

COc1ccc(-c2c(-c3ccc(OC)c(O)c3)cnc3ncnn23)cc1
inactive: RPMI-8226 leukemia 108% | OVCAR-8 ovarian 101% | OVCAR-5 ovarian 103% | OVCAR-4 ovarian 104% | SK-OV-3 ovarian 110% | IGROV1 ovarian 110% | OVCAR-3 ovarian 112% | HS 578T breast 104% | NCI/ADR-RES ovarian 102% | BT-549 breast 102% | MDA-MB-435 melanoma 108% | SW-620 colon 99.1% | MCF7 breast 95.2% | HCT-116 colon 98% | HCC-2998 colon 109% | KM12 colon 102%

CC[C@]1(O)C[C@@H]2CN(CCc3c([nH]c4ccccc34)[C@@](C(=O)OC)(c3cc4c(cc3OC)N(C)[C@H]3[C@@](O)(C(=O)OC)[C@H](OC(=O)CCCBr)[C@]5(CC)C=CCN6CC[C@]43[C@@H]65)C2)C1
active: RPMI-8226 leukemia 6.27% | OVCAR-3 ovarian -1.93% | HS 578T breast 8.92% | MDA-MB-435 melanoma -36% | HCT-116 colon 5.16% | HCC-2998 colon 9.27% | KM12 colon 7.23%
inactive: OVCAR-8 ovarian 19.4% | OVCAR-5 ovarian 24.9% | OVCAR-4 ovarian 35.3% | SK-OV-3 ovarian 30.8% | IGROV1 ovarian 11.2% | NCI/ADR-RES ovarian 13.8% | T-47D breast 74.2% | SW-620 colon 22.4% | MCF7 breast 12.9%

O=[N+]([O-])c1cc2c(ccc3occc32)o1
active: MDA-MB-435 melanoma -75.1% | MCF7 breast 9.95% | HCT-116 colon 7.94%
inactive: RPMI-8226 leukemia 36.5% | OVCAR-8 ovarian 30% | OVCAR-5 ovarian 72.7% | OVCAR-4 ovarian 66.6% | SK-OV-3 ovarian 14.7% | IGROV1 ovarian 27.1% | OVCAR-3 ovarian 39.4% | HS 578T breast 50.4% | NCI/ADR-RES ovarian 29.2% | BT-549 breast 22% | SW-620 colon 27.6% | HCC-2998 colon 10.9% | KM12 colon 28.6%

CN(CCc1ccccc1)C(=S)N(C(=O)c1ccc([N+](=O)[O-])cc1)c1ccc(Cl)cc1
active: RPMI-8226 leukemia -15.8%
inactive: OVCAR-8 ovarian 99.3% | OVCAR-5 ovarian 100% | OVCAR-4 ovarian 86.3% | SK-OV-3 ovarian 102% | IGROV1 ovarian 105% | OVCAR-3 ovarian 83.5% | HS 578T breast 95.2% | NCI/ADR-RES ovarian 98.4% | T-47D breast 68% | MDA-MB-435 melanoma 85.9% | SW-620 colon 75.3% | MCF7 breast 33% | HCT-116 colon 67.3% | HCC-2998 colon 110% | KM12 colon 49.6%

O=c1oc2ccc(Br)cc2c(=O)n1-c1ccc(Cl)cc1F
active: RPMI-8226 leukemia -25.5% | OVCAR-8 ovarian 9.88% | SK-OV-3 ovarian 1.82% | OVCAR-3 ovarian 7.85% | HS 578T breast -5.24% | NCI/ADR-RES ovarian 8.34% | T-47D breast -1.08% | MDA-MB-435 melanoma -8.83% | SW-620 colon 9.75% | MCF7 breast 3.69% | HCT-116 colon 1.83% | KM12 colon -14.7%
inactive: OVCAR-5 ovarian 23.5% | OVCAR-4 ovarian 15.1% | IGROV1 ovarian 15.7% | HCC-2998 colon 22.7%

NCCNc1nc2ccc(F)cc2c2c(=O)c3cc(F)ccc3sc12
active: RPMI-8226 leukemia 7.67% | SW-620 colon -73.5% | MCF7 breast -15.2% | HCT-116 colon -87.1%
inactive: OVCAR-8 ovarian 29.9% | OVCAR-5 ovarian 81.2% | OVCAR-4 ovarian 37.2% | SK-OV-3 ovarian 77.6% | IGROV1 ovarian 22.9% | OVCAR-3 ovarian 38.1% | HS 578T breast 59.5% | NCI/ADR-RES ovarian 61.7% | T-47D breast 33.7% | MDA-MB-435 melanoma 13.4% | HCC-2998 colon 14.8% | KM12 colon 17.8%

Nc1cccc(Nc2cc(S(=O)(=O)O)c(N)c3c2C(=O)c2ccccc2C3=O)c1
inactive: RPMI-8226 leukemia 110% | OVCAR-8 ovarian 104% | OVCAR-5 ovarian 111% | OVCAR-4 ovarian 107% | SK-OV-3 ovarian 88.6% | IGROV1 ovarian 106% | OVCAR-3 ovarian 103% | HS 578T breast 107% | NCI/ADR-RES ovarian 106% | T-47D breast 93.1% | MDA-MB-435 melanoma 109% | SW-620 colon 104% | HCT-116 colon 108% | HCC-2998 colon 120% | KM12 colon 105%

O=c1oc2ccc(-c3ccc(F)cc3F)cc2c(=O)n1-c1cccc(C(F)(F)F)c1
active: RPMI-8226 leukemia -6.6% | OVCAR-8 ovarian 8.92% | SK-OV-3 ovarian -9.56% | OVCAR-3 ovarian 7.84% | HS 578T breast 8.28% | NCI/ADR-RES ovarian 7.17% | T-47D breast -13.7% | MDA-MB-435 melanoma 5.25% | MCF7 breast 3.59% | HCT-116 colon 8.28% | KM12 colon 3.37%
inactive: OVCAR-5 ovarian 12.1% | OVCAR-4 ovarian 19.2% | IGROV1 ovarian 20.5% | SW-620 colon 12.6% | HCC-2998 colon 22.9%

O=C1/C(=C/c2ccc(O)cc2)COc2ccc(O)c(O)c21
active: RPMI-8226 leukemia -6.76% | IGROV1 ovarian 8.79% | OVCAR-3 ovarian -8.96%
inactive: OVCAR-8 ovarian 17.6% | OVCAR-5 ovarian 43.7% | OVCAR-4 ovarian 43.7% | HS 578T breast 47.4% | NCI/ADR-RES ovarian 27.2% | T-47D breast 11.8% | BT-549 breast 57.5% | MDA-MB-435 melanoma 19.5% | SW-620 colon 28.4% | MCF7 breast 13.8% | HCT-116 colon 20.8% | HCC-2998 colon 75.7% | KM12 colon 19.8%

Cc1ccc2c(n1)C(=O)C(Oc1ccc(Br)cc1)=CC2=O
inactive: RPMI-8226 leukemia 78.7% | OVCAR-8 ovarian 92.3% | OVCAR-5 ovarian 114% | OVCAR-4 ovarian 94.5% | IGROV1 ovarian 104% | OVCAR-3 ovarian 84.2% | HS 578T breast 100% | NCI/ADR-RES ovarian 95.8% | T-47D breast 59.2% | BT-549 breast 86.5% | MDA-MB-435 melanoma 101% | SW-620 colon 94% | MCF7 breast 85.6% | HCT-116 colon 87.3% | HCC-2998 colon 101% | KM12 colon 102%

CCCCC1COc2cccc3c2N1C=C/C3=C\C(=O)N(C)c1ccccc1 (configuration not stated)
active: RPMI-8226 leukemia 7.39%
inactive: OVCAR-8 ovarian 52.9% | OVCAR-5 ovarian 83.9% | OVCAR-4 ovarian 50.7% | IGROV1 ovarian 56.1% | OVCAR-3 ovarian 49.2% | HS 578T breast 78.4% | NCI/ADR-RES ovarian 86.4% | T-47D breast 41.6% | BT-549 breast 50.8% | MDA-MB-435 melanoma 69% | SW-620 colon 73.4% | MCF7 breast 66.7% | HCT-116 colon 36.1% | HCC-2998 colon 71.1% | KM12 colon 65.2%

Nc1ccc(C2c3ccccc3Oc3ccccc32)cc1
inactive: RPMI-8226 leukemia 94% | OVCAR-8 ovarian 102% | OVCAR-5 ovarian 101% | OVCAR-4 ovarian 105% | SK-OV-3 ovarian 98.3% | IGROV1 ovarian 91.8% | OVCAR-3 ovarian 96.4% | NCI/ADR-RES ovarian 100% | T-47D breast 84.1% | BT-549 breast 109% | MDA-MB-435 melanoma 104% | SW-620 colon 101% | MCF7 breast 104% | HCT-116 colon 97.8% | HCC-2998 colon 117% | KM12 colon 103%

C=C1C(=O)O[C@H]2[C@H]1CC/C(COC(=O)/C=C\C(=O)O)=C\CC[C@@]1(C)O[C@@H]21
inactive: RPMI-8226 leukemia 114% | OVCAR-8 ovarian 101% | OVCAR-5 ovarian 93.8% | OVCAR-4 ovarian 113% | IGROV1 ovarian 107% | OVCAR-3 ovarian 113% | HS 578T breast 103% | NCI/ADR-RES ovarian 101% | T-47D breast 100% | BT-549 breast 103% | MDA-MB-435 melanoma 107% | SW-620 colon 105% | MCF7 breast 94.3% | HCT-116 colon 109% | HCC-2998 colon 104% | KM12 colon 106%
